Results filed as inconclusive are left out. Calls of active or inactive are those of the source. Unless noted, calls come from the whole dose curve; as a rule, active = well fitted curve in the direction sought with a large enough effect; inconclusive = small, poorly fitted or top-dose-only effect, or another doubt; inactive = no such curve, though single readings can be large; an effect the other way counts as inactive or inconclusive.
How the values were obtained:
[1] = AP1 Signaling Pathway (AID 357; active = well fitted curve in either direction with a large enough effect, not every such curve was filed as active;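 note: ME-180 reporter cells stimulated with EGF at its EC50 level; % is set by controls: 0 for no effect and ±100 for the full control effect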)
How it was run: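 Beta-lactamase reporter under AP-1 response element, ME-180 background. Stimulus: EC50 EGF. Compound exposure 5 h, 37 °C. Detection: CCF4, 2.5 h RT, 460/530 nm. Values: AC50 from titration.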

[2] = NFAT Signaling Pathway (AID 444; active = well fitted curve in either direction with a large enough effect, not every such curve was filed as active;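 note: carbachol stimulus at about its EC50 of 1 µM final; % is set by controls: 0 for no effect and ±100 for the full control effect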); conditions: Jurkat NFAT-bla M1, carbachol, beta-lactamase ratio, 5 h; at 17.2 µM (top of the series)
How it was run: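 Jurkat cells carrying an NFAT-driven β-lactamase reporter and co-transfected muscarinic M1 receptor were treated with compound plus carbachol (1 uM final, an EC50 level) for 5 h at 37 °C. CCF4 loading followed for 1 h at RT; 460/530 nm ratio gave %activity.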

[3] = molecular target: Glucocorticoid receptor (Homo sapiens) (UniProt P04150); test: GR-GFP Redistribution (AID 450;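 active = compounds whose dose series gives a full or clear partial fitted curve of increased nuclear translocation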; note: potency is the fitted concentration of half-maximal effect); conditions: U2OS GR-GFP nuclear translocation, laser cytometry, 2 h
[4] = molecular target: Glucocorticoid receptor (Homo sapiens) (UniProt P04150); test: GR-EFC Redistribution (AID 451; calls by dose curve; note: potency is the fitted concentration of half-maximal effect); conditions: CHO-K1 GR-EFC translocation, beta-gal luminescence, 2 h
How it was run: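 CHO-K1 cells stably expressing nuclear-localized β-gal enzyme acceptor and GR fused C-terminally to the enzyme donor fragment; ligand-driven nuclear translocation restores β-gal by complementation. Compounds titrated up to 46 uM final, 2 h at 37 °C; luminescence read.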

[5] = molecular target: 3',5'-cyclic-AMP phosphodiesterase 4B (Homo sapiens) (UniProt Q07343); test: qHTS Assay for Inhibitors of PDE-IV (AID 607; active = well fitted activation curve with a large enough effect in the main read-out, with a control signal flat, not every such curve was filed as active; note: % of control where 0% means no effect)
How it was run: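 The readout is membrane depolarisation from a cAMP-sensing CNG channel, detected with a potential dye at ex 535/em 590. Cells were HEK293-derived (endogenous PDE-IV) at 1000 cells/well, titrated up to 22.9 uM final.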

[6] = qHTS Assay for Lipid Storage Modulators (AID 1519; calls by dose curve); conditions: Drosophila S3 cells, BODIPY lipid droplet/cell ratio, laser cytometry, cells loaded with oleic acid
How it was run: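 Cells seeded at 5,000 per well were treated with compounds over a concentration series and loaded with oleic acid (400 uM, as added). Lipid droplet fluorescence (488 nm excitation, 500-530 nm channel) was read by laser-scanning cytometry and normalized to 20 uM Triacsin C.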

[7] = molecular target: ATP-dependent 6-phosphofructokinase (Trypanosoma brucei brucei) (UniProt O15648); test: qHTS Assay to Find Inhibitors of T. brucei phosphofructokinase: hit validation (AID 492961);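 note: luminescence reports ADP formed as PFK phosphorylates fructose-6-phosphate with ATP; % is set by controls: 0 for no effect and ±100 for the full control effect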
How it was run: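 Percent activity derived from corrected luminescence, normalized between 0x and 1x enzyme controls, then fitted to concentration-response curves. Conditions: 1.25 nM PFK, 0.1 mM ATP, 0.5 mM F6P, 45 min RT.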

[8] = molecular target: Luciferin 4-monooxygenase (Photinus pyralis) (UniProt P08659); test: Biochemical firefly luciferase enzyme assay for NPC (AID 624030);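 note: purified P. pyralis luciferase at 10 nM with luciferin and ATP substrate; 0% = DMSO and -100% = full luciferase inhibition by PTC124 control; nearly all actives have a fitted effect of over 70% in size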
How it was run: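 Counter-screen for direct inhibition of the luciferase enzyme by approved-drug library compounds, run at 10 nM enzyme in 50 mM Tris acetate (final). Luminescence was read within 5 min of enzyme-buffer addition and normalized to PTC124 versus DMSO (0%).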

[9] = qHTS profiling for inhibitors of Plasmodium falciparum proliferation (AID 504749);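 note: 0% = DMSO vehicle and full inhibition = artemisinin control; nearly all actives have a fitted effect of over 60% in size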; conditions: P. falciparum in erythrocytes, SYBR Green DNA, 72 h, at 12.8 µM (top of the series)
How it was run: (§1)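 Quantitative HTS: compounds pinned into medium, infected erythrocytes added (0.3% parasitemia, 2.5% hematocrit), 72 h culture at 37 C under 5% CO2. Saponin/Triton lysis with SYBR Green I, overnight RT, then fluorescence read.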

C2A = test: as above; conditions: P. falciparum in erythrocytes, SYBR Green DNA, 72 h; series mostly up to 28.7 µM
How it was run: as §1

CP217 = test: as above; conditions: P. falciparum in erythrocytes, SYBR Green DNA, 72 h; series mostly up to 28.7 µM
How it was run: as §1

CP252 = test: as above; conditions: P. falciparum in erythrocytes, SYBR Green DNA, 72 h; series mostly up to 12.8 µM
How it was run: as §1

CP256 = test: as above; conditions: P. falciparum in erythrocytes, SYBR Green DNA, 72 h; series mostly up to 28.7 µM
How it was run: as §1

CP262 = test: as above; conditions: P. falciparum in erythrocytes, SYBR Green DNA, 72 h; series mostly up to 28.7 µM
How it was run: as §1

[10] = Stat Signaling Pathway (AID 446; active = well fitted curve in either direction with a large enough effect, not every such curve was filed as active;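 note: ME-180 cervical cancer cells given 40 pM IL-6 alongside compound; SIE-controlled beta-lactamase reporter measured as 460/530 nm FRET emission ratio; % is set by controls: 0 for no effect and ±100 for the full control effect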)
How it was run: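 Emission at 460 and 530 nm (excitation 405 nm) reports SIE-controlled beta-lactamase in ME-180 cells. Cells received compound with 40 pM IL-6 for 5 hrs at 37 C; data scaled between 300 pM IL-6 and 125 nM JAK-inhibitor controls.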

[11] = molecular target: Mitogen-activated protein kinase 10 (Mus musculus) (UniProt Q61831); test: JNK3 AlphaScreen Assay (AID 530; active = well fitted curve in either direction with a large enough effect, not every such curve was filed as active)
How it was run: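 Phosphorylation of biotinylated GST-cJun(1-79) at Ser73 is measured by AlphaScreen proximity luminescence. Enzyme is JNK3 in HepG2 lysates activated with interleukin-1beta and tumor necrosis factor alpha; ATP is 10 uM final.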

[12] = molecular target: Ubiquitin carboxyl-terminal hydrolase 1 (Homo sapiens) (UniProt O94782); test: Inhibitors of USP1/UAF1: Pilot qHTS (AID 504865);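 note: rhodamine fluorescence freed from ubiquitin-rhodamine substrate followed over time; top concentration of the series differs between compounds; % is set by controls: 0 for no effect and ±100 for the full control effect; nearly all actives have a fitted effect of over 35% in size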
How it was run: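 USP1/UAF1 complex at 1 nM preincubated 15 min at room temperature with compound, then Ub-Rho substrate added at 150 nM final. Fluorescence (480/540 nm) read kinetically in 50 mM HEPES pH 7.8, 0.5 mM EDTA, 1 mM TCEP, 0.1 mg/ml BSA, 0.01% Tween-20.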

[13] = measured here: cell count channel max response
[14] = measured here: lipid channel max response

Chain of Glucocorticoid receptor (Homo sapiens) (P04150 whole entry, looked up, the tested form may be a part): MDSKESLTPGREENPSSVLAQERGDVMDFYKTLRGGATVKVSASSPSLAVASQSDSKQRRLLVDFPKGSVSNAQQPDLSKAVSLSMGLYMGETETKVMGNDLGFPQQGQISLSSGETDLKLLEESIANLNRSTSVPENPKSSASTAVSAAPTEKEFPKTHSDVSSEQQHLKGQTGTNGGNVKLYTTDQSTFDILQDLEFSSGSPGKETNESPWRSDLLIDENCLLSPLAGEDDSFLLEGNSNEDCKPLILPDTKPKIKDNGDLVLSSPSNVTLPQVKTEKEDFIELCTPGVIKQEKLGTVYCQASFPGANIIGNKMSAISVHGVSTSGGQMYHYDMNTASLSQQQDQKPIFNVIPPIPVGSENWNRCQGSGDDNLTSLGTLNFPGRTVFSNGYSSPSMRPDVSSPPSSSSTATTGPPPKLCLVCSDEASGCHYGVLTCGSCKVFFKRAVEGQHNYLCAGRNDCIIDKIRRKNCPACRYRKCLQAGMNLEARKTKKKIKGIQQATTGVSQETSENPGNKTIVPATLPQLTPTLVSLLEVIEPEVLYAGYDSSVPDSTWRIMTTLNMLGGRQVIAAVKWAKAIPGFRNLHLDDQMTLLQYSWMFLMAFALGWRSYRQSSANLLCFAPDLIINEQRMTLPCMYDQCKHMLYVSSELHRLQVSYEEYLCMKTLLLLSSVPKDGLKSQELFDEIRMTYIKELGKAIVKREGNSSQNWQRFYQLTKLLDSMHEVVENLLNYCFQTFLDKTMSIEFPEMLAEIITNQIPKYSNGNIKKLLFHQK
Chain of 3',5'-cyclic-AMP phosphodiesterase 4B (Homo sapiens) (Q07343 whole entry, looked up): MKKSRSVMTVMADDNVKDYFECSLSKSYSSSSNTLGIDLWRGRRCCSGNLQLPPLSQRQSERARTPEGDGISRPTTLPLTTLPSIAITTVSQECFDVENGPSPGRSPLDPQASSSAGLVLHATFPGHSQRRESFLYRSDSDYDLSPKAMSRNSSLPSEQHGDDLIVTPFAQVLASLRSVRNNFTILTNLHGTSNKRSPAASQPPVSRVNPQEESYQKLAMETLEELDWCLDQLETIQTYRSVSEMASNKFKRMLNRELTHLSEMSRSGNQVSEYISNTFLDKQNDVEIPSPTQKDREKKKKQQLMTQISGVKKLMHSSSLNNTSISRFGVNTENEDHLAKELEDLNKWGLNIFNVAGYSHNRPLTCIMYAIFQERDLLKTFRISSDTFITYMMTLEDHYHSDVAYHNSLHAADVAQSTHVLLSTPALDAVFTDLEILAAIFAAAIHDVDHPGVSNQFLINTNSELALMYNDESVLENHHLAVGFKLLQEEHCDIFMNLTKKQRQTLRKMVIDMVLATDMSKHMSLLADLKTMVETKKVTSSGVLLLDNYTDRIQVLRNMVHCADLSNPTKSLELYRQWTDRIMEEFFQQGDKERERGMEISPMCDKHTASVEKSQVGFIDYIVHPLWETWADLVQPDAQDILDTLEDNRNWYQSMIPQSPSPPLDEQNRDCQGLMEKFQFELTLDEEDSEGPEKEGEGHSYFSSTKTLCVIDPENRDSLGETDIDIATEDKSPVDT
Chain of Luciferin 4-monooxygenase (Photinus pyralis) (P08659 whole entry, looked up): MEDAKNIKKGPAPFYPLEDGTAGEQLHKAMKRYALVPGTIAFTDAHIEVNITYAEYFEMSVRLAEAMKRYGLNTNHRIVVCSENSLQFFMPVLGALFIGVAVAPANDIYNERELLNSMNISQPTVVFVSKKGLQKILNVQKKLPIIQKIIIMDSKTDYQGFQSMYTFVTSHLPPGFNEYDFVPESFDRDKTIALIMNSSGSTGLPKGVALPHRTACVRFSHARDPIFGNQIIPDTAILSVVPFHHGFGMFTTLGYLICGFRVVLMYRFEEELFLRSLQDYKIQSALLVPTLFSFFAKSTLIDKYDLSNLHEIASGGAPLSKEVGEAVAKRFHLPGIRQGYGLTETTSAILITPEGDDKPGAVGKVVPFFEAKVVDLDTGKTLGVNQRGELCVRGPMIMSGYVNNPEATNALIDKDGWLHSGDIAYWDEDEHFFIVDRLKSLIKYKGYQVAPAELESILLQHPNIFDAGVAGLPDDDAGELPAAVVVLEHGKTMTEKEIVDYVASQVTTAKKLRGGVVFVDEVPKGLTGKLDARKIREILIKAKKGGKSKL
Chain of Ubiquitin carboxyl-terminal hydrolase 1 (Homo sapiens) (O94782 whole entry, looked up): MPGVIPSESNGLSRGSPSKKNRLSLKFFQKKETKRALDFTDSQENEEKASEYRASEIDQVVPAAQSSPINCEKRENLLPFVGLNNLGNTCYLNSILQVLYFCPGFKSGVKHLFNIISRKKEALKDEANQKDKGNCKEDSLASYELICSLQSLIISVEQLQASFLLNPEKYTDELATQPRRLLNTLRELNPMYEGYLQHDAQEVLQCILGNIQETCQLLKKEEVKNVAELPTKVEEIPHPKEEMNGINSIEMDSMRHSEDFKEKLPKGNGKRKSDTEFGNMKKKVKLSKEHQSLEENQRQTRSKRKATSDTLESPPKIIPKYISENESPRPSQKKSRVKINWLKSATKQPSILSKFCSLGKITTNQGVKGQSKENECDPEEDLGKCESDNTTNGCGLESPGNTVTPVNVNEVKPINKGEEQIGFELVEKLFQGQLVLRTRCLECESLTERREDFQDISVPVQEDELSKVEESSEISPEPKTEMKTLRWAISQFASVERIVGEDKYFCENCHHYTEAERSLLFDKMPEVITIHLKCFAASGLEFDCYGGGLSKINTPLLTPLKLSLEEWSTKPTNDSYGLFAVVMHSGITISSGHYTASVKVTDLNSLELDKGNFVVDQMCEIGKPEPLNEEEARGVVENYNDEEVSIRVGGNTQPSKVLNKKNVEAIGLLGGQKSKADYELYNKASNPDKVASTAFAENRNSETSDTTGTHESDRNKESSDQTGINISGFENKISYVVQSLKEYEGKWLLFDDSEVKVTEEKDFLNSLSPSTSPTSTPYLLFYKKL
Chain of ATP-dependent 6-phosphofructokinase (Trypanosoma brucei brucei) (O15648 whole entry, looked up): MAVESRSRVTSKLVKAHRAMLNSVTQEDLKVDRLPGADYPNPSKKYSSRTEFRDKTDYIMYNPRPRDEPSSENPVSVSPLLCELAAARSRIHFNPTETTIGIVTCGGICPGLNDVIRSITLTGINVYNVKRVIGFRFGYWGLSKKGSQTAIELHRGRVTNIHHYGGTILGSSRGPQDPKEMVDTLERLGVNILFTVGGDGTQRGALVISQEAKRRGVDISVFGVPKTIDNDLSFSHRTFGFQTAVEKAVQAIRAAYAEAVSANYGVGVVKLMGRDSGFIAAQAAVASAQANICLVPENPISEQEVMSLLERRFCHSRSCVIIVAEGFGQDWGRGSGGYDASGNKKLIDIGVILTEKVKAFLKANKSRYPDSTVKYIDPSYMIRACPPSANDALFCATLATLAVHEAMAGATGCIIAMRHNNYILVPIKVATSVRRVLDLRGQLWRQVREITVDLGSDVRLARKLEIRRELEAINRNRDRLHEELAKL

CN(C)[C@@H]1C(=O)C(C(N)=O)=C(O)[C@]2(O)C(=O)C3=C(O)c4c(O)ccc(Cl)c4[C@](C)(O)[C@H]3C[C@@H]12
outcome [1]: inactive | activity change, negative = inhibition [2]: -5.59% (inactive) | Potency [3]: > 20.6 µM (inactive) | Potency [4]: > 20.6 µM (inactive) | Potency [5]: inactive | activity change, negative = inhibition ([6]; at 25.7 µM (top of the series)): 0.321% (inactive) | max response [6, 13]: -2.07% | max response [6, 14]: -2.35% | Potency [7]: inactive | Potency [8]: inactive | activity, negative = inhibition ([9]; parasite line A): -8.57% (inactive) | activity, negative = inhibition ([9]; parasite line B): -7.26% (inactive) | Potency (C2A): inactive | Potency (CP217): inactive | Potency (CP252): inactive | Potency (CP256): inactive | Potency (CP262): inactive

C[C@@]12CC[C@H]3[C@@H](CC[C@]4(O)C[C@H](O)CC[C@@]34C=O)[C@]1(O)CC[C@@H]2C1=CC(=O)OC1
outcome [10]: inactive | Potency [3]: > 20.6 µM (inactive) | Potency [4]: > 20.6 µM (inactive) | outcome [11]: inactive | activity change, negative = inhibition ([6]; at 25.7 µM (top of the series)): -0.542% (inactive) | max response [6, 13]: 6.59% | max response [6, 14]: 6.37% | Potency [12]: inactive

O=C(O)CNCP(=O)(O)O
outcome [1]: inactive | outcome [10]: inactive | Potency [3]: > 46 µM (inactive) | Potency [4]: > 9.22 µM (inactive) | Potency [5]: inactive | activity change, negative = inhibition ([6]; at 57.5 µM (top of the series)): 2.6% (inactive) | max response [6, 13]: 16.5% | max response [6, 14]: 20.1%
